Measurements as given in the supplement of paper PMC11732987, “Enantioselective OTUD7B fragment discovery through chemoproteomics screening and high-throughput optimisation” (Communications Chemistry, 2025).

What was measured:
Assay in all cases: log2 ratio of Biotin-Ahx-Ub-VS probe labelling (fragment/DMSO); higher = less target engagement (more negative = stronger competition), active = hit call of the paper (q ≤ 0.05, log2 ratio ≤ -1)
Details in all cases: compound concentration: 200 uM; treatment time: 3 h
[1] = target: T1, ALG13 (UniProt Q9NP73)
T1 sequence (whole entry): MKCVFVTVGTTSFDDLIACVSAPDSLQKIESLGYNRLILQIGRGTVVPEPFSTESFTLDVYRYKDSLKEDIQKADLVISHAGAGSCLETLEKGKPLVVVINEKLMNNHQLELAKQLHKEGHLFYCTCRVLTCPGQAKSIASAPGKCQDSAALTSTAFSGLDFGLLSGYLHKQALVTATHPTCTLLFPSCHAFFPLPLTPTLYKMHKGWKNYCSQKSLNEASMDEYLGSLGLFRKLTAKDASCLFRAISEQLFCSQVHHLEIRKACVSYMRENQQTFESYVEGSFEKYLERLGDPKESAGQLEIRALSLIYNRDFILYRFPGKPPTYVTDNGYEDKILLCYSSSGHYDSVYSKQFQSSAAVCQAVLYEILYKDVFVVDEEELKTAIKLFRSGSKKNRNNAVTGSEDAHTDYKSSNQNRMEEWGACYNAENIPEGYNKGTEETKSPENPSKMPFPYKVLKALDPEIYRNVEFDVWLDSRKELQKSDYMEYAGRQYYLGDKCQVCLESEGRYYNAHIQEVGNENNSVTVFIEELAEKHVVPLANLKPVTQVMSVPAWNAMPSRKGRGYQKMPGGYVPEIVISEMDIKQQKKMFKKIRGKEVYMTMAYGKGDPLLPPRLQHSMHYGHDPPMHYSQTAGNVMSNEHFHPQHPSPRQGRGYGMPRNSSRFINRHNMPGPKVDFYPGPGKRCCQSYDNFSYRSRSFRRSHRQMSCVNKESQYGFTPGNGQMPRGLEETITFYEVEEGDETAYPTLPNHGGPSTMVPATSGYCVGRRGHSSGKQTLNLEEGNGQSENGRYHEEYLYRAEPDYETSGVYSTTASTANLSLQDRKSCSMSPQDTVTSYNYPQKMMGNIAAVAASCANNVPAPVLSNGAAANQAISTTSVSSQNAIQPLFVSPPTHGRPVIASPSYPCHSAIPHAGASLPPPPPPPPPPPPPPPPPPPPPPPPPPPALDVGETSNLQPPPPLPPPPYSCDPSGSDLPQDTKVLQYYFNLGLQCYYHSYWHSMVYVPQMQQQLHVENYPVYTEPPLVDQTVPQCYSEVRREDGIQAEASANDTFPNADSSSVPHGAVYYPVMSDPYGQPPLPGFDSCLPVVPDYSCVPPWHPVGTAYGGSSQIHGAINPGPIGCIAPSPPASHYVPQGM
Procedure, shortened: (§1)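 Each value is an average log2 ratio of fragment to vehicle, tested by unpaired t-test. The underlying Spectronaut label-free quantities were global-median-normalised, and only proteins with ≥2 unique peptides were included. Triplicate HEK293T lysate samples (495 µg) were exposed to fragment at 200 µM or vehicle for 3 h, then to Biotin-Ahx-Ub-VS at 0.5 µM final for 1 h, before NeutrAvidin enrichment of labelled DUBs, LysC and trypsin digestion, and diaPASEF LC-MS/MS.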

[2] = target: ATXN3 (UniProt P54252)
Procedure, shortened: as §1

[3] = target: T2, BAP1 (UniProt Q92560)
T2 sequence (whole entry): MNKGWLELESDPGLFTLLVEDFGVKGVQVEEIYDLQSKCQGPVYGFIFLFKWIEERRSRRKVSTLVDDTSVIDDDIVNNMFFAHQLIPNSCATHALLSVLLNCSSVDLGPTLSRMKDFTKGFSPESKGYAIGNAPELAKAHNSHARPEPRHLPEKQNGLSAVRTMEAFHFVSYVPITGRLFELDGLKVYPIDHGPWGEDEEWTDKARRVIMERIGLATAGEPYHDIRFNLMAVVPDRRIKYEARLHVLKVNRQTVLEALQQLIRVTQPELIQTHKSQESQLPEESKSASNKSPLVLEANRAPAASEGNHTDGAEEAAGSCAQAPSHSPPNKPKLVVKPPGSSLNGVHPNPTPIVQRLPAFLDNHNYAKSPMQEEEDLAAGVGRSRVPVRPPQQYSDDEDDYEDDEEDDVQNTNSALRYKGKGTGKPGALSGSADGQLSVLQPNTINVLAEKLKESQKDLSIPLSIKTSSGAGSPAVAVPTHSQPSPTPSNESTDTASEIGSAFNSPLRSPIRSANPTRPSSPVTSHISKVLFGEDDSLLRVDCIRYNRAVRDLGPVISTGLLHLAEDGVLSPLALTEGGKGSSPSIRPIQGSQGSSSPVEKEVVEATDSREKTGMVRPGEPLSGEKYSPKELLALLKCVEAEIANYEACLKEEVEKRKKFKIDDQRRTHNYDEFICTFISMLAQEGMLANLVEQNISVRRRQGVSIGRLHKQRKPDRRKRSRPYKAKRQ
Procedure, shortened: as §1

[4] = target: EIF3F (UniProt O00303)
Procedure, shortened: as §1

[5] = target: EIF3H (UniProt O15372)
Procedure, shortened: as §1

[6] = target: T3, FAM105A (UniProt Q9NUU6)
T3 sequence (whole entry): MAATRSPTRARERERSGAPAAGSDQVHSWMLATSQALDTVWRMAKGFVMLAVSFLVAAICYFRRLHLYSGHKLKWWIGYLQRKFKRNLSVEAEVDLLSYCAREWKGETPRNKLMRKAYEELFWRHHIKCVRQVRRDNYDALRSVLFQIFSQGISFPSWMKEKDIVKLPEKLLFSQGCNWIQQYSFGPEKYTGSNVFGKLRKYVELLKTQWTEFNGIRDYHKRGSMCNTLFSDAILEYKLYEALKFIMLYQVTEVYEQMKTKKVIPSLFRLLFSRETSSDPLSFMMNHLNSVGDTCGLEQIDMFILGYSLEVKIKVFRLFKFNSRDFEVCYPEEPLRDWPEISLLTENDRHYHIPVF
Procedure, shortened: as §1

[7] = target: OTUB1 (UniProt Q96FW1)
Procedure, shortened: as §1

[8] = target: T4, OTUD4 (UniProt Q01804)
T4 sequence (whole entry): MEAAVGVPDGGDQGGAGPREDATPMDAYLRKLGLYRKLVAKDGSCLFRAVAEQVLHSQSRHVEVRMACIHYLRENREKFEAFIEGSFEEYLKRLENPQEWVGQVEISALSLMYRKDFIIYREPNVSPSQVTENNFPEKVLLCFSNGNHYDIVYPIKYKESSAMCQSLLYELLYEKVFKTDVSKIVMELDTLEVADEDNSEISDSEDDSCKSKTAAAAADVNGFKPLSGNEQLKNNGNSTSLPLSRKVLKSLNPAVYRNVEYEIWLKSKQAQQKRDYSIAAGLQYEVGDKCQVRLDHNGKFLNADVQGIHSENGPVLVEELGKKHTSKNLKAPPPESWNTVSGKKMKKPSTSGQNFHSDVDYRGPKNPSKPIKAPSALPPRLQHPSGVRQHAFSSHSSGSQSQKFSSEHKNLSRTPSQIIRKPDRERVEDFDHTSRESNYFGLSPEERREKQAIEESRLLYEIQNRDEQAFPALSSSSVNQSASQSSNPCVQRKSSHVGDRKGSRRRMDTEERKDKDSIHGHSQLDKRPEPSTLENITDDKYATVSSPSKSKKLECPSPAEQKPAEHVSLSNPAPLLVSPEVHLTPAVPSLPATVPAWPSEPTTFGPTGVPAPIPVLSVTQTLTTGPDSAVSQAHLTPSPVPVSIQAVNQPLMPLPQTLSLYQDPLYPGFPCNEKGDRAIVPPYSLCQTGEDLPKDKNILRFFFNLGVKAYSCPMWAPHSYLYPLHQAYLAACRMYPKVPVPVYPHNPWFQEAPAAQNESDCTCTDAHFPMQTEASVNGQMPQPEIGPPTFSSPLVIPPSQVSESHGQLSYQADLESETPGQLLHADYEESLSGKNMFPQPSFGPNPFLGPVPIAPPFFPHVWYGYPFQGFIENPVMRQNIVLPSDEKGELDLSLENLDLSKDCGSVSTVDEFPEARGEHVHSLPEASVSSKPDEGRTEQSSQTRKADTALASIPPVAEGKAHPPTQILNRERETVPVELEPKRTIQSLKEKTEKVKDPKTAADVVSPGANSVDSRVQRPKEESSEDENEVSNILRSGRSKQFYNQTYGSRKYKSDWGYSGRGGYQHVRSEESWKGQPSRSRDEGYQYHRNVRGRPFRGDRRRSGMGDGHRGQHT
Procedure, shortened: as §1

[9] = target: T5, OTUD5 (UniProt Q96G74)
T5 sequence (whole entry): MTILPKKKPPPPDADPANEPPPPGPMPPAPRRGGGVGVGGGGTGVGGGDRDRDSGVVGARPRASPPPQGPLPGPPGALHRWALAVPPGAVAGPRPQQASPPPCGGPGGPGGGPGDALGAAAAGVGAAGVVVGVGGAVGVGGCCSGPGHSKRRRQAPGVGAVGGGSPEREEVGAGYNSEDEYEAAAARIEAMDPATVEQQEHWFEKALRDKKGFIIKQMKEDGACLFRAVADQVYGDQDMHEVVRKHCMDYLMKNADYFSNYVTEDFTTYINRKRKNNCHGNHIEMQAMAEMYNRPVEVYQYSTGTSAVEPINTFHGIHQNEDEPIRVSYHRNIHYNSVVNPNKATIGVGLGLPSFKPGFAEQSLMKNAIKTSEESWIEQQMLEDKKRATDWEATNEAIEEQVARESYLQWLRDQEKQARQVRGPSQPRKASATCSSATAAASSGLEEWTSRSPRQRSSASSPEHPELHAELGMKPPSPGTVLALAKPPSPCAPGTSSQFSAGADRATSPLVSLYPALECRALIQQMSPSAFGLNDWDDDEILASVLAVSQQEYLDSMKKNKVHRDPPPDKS
Procedure, shortened: as §1

Measured: log2 ratio of Biotin-Ahx-Ub-VS probe labelling

Chain of OTUB1 (Q96FW1 whole entry): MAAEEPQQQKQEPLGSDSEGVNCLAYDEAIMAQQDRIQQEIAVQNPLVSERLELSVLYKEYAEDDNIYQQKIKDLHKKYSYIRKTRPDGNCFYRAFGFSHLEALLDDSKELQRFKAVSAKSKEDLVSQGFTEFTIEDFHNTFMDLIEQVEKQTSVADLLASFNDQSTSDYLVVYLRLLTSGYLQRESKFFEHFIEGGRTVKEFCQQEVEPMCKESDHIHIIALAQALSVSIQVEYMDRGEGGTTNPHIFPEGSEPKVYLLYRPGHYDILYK
Chain of ATXN3 (P54252 whole entry): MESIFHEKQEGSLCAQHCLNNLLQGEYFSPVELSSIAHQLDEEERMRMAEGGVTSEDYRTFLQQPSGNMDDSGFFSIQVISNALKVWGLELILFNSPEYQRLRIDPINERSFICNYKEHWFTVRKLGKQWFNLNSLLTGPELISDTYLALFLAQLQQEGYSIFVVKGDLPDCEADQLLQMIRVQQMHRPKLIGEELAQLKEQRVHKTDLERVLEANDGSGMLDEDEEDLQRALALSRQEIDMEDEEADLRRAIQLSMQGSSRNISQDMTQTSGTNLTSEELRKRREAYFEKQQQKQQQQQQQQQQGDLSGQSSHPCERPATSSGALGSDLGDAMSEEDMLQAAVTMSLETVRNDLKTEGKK
Chain of EIF3F (O00303 whole entry): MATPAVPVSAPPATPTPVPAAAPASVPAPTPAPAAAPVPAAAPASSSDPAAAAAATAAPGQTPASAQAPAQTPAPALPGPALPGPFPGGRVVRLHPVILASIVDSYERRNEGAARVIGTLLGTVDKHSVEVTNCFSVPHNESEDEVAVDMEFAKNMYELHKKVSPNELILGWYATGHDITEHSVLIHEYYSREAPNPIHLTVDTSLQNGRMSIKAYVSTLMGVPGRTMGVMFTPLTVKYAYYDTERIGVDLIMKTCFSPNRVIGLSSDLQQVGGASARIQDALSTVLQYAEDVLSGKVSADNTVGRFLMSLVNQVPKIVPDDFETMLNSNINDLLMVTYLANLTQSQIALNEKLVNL
Chain of EIF3H (O15372 whole entry): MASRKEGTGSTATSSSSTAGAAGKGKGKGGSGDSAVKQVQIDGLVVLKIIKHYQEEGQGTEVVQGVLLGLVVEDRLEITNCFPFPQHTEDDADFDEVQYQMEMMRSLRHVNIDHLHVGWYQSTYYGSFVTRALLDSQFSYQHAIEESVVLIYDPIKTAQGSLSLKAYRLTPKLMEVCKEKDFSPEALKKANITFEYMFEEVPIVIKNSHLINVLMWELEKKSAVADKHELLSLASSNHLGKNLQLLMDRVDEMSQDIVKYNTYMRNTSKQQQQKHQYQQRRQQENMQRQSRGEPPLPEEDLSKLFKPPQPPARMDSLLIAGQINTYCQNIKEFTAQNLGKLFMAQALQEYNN

O=C(CCl)N1CCC(=C(F)CO)C1
inactive: [1] -0.0371 | [2] -0.106 | [3] -0.015 | [4] -0.0747 | [5] -0.169 | [6] -0.0583 | [7] -0.0358 | [8] 0.198 | [9] -0.126
